Measured values reported in PubChem BioAssay.
Entries with a potency or affinity are not part of this list. Unmarked numbers belong to inactive results. Active and inactive are the calls of the source.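 The calls were made as follows, unless noted: active = a fitted half-maximal concentration no higher than twice the top valid tested dose, with signal falling as cells die; inconclusive = flat curve between -70% and -30%, or poor fit; inactive = the rest, including signal rising instead of falling.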

Experiment: HepG2 cell cytotoxicity, dose response, cytotoxicity control, cherry-picks, set 2 (AID 687002;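 active = a dose-response fit showing signal loss, with half-maximal concentration no higher than twice the top tested dose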)
Conditions: HepG2 viability, ATP luminescence (CellTiter-Glo), 48 h; series mostly up to 26 µM; activity change, negative = cytotoxicity: at the top concentration
For `O=C(NC(=S)NCC1COc2ccccc2O1)c1ccc(Cl)cc1` (stereo not given), the “activity change, negative = cytotoxicity” value was 1.09% [at 35 µM]. For `S=C(NCc1ccccc1)NCC1COc2ccccc2O1` (stereo not given), the “activity change, negative = cytotoxicity” value was -4.83%. In the case of `COc1cccc(NC(=S)NC(=O)Cc2ccc(Cl)cc2)c1`, the “activity change, negative = cytotoxicity” value is reported as 0.199%. In the case of `CCOc1ccc(CNC(=S)NCc2ccc(OCC)cc2)cc1`, the “activity change, negative = cytotoxicity” value is reported as -1.56%. For `Fc1ccccc1NC(=S)NCCc1cccc(Cl)c1`, the “activity change, negative = cytotoxicity” value was -2.37%. In the case of `COC(=O)C1=C(C)N(Cc2ccccc2)C(=S)NC1c1cccc(OC)c1` (stereo not given), the outcome is reported as “inactive”. For `CCOC(=O)NC(=S)Nc1ccc(C(C)(C)C)cc1`, the “activity change, negative = cytotoxicity” value was -14.8%. For `COC(=O)C1=C(C)N(Cc2ccc(F)cc2)C(=S)NC1c1cccc(Cl)c1` (stereo not given), the outcome was “inactive”. In the case of `O=C(CN(c1ccc(F)cc1)S(=O)(=O)c1ccccc1)N1CCOCC1`, the “activity change, negative = cytotoxicity” value is reported as 6.48%. For `COC(=O)C1=C(C)N(Cc2ccc(Br)cc2)C(=S)NC1c1cccc(Cl)c1` (stereo not given), the “activity change, negative = cytotoxicity” value was -11.2% [at 23.5 µM]. For `COC(=O)C1=C(C)N(Cc2ccc(F)cc2)C(=S)NC1c1ccccc1` (stereo not given), the “activity change, negative = cytotoxicity” value was 34.1% [at 28.5 µM]. For `O=C(NC(=S)Nc1ccccc1N1CCCC1)c1ccccc1[N+](=O)[O-]`, the “activity change, negative = cytotoxicity” value was 0.077%. With `CCc1ccc(C(C)NC(=S)NCc2ccc(F)cc2)cc1` (stereo not given) the “activity change, negative = cytotoxicity” value was -4.57%. For `O=C(COC(=O)CCC1CCCC1)Nc1nc2c(F)c(F)c(F)cc2s1`, the “activity change, negative = cytotoxicity” value was -5.42%. For `C[C@@H]1CN([C@H](C)CO)S(=O)(=O)c2ccc(C#Cc3ccccn3)cc2O[C@H]1CN(C)Cc1ccccc1`, the “activity change, negative = cytotoxicity” value was -10.6%. For `Cc1ccc(C(=O)NC(=S)Nc2ccc(N3CCOCC3)cc2)cc1`, the “activity change, negative = cytotoxicity” value was -4.44%. In the case of `COC(=O)C1=C(C)N(Cc2ccccc2)C(=S)NC1c1cccc(Br)c1` (stereo not given), the outcome is reported as “inactive”. For `COc1ccccc1NC(=S)NCc1ccc(Cl)cc1`, the “activity change, negative = cytotoxicity” value was -2.44%. For `O=C(NC(=S)Nc1ccc(Br)cc1)C1CCC1`, the “activity change, negative = cytotoxicity” value was -11.4%. In the case of `COC(=O)C1=C(C)N(Cc2ccc(Cl)cc2)C(=S)NC1c1ccc(Br)cc1` (stereo not given), the “activity change, negative = cytotoxicity” value is reported as -14.2% [at 23.5 µM]. For `Cc1cc(Cl)ccc1NC(=S)NCc1ccc(F)cc1`, the “activity change, negative = cytotoxicity” value was -8.68%.

Experiment: HeLa cell cytotoxicity, dose response, cytotoxicity control, ATP luminescence, cherry-pick samples (AID 687004);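 also: 0% = neutral control median and -100% = staurosporine 10 µM control median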
Conditions: HeLa viability, ATP luminescence (CellTiter-Glo), 48 h; series mostly up to 26 µM; activity change, negative = cytotoxicity: at the top concentration
With `Cc1cc(C(=O)NC(=S)Nc2ccccc2N2CCOCC2)ccc1[N+](=O)[O-]` the “activity change, negative = cytotoxicity” value was -1.5%. For `COC(=O)C1=C(C)N(Cc2ccccc2)C(=S)NC1c1ccc(Br)cc1` (stereo not given), the “activity change, negative = cytotoxicity” value was 23.8% [at 23.5 µM]. With `Cc1cc(C)c2nc(N3CCN(C(=O)c4cccs4)CC3)sc2c1` the “activity change, negative = cytotoxicity” value was 12%. For `S=C(Nc1ccccc1)Nc1cc(Cl)ccc1Oc1ccccc1`, the “activity change, negative = cytotoxicity” value was -5.43%. With `Cc1ccccc1NC(=S)NC(=O)CCc1ccccc1` the “activity change, negative = cytotoxicity” value was 3.55%. With `COC(=O)C1=C(C)N(Cc2ccc(Cl)cc2)C(=S)NC1c1ccc(F)cc1` (stereo not given) the outcome was “inactive”. For `CCCOc1ccc(CNC(=S)NCc2ccc(OC(C)C)cc2)cc1`, the “activity change, negative = cytotoxicity” value was 11%. For `COC(=O)C1=C(C)N(Cc2ccc(Br)cc2)C(=S)NC1c1ccc(OC)cc1` (stereo not given), the “activity change, negative = cytotoxicity” value was -0.601%. With `COc1ccccc1NC(=S)NCc1ccccc1Cl` the “activity change, negative = cytotoxicity” value was 20%. In the case of `S=C(NCCCc1ccccc1)Nc1ccccc1`, the “activity change, negative = cytotoxicity” value is reported as 5.61%. For `Cc1ccc(C(=O)NC(=S)Nc2ccccc2N2CCCC2)cc1[N+](=O)[O-]`, the “activity change, negative = cytotoxicity” value was -1.24%. With `COc1ccc(C(=O)NC(=S)Nc2ccccc2N2CCCCC2)cc1[N+](=O)[O-]` the “activity change, negative = cytotoxicity” value was -1.09%. In the case of `COCC(=O)Nc1ccc2c(c1)C(=O)N(C)C[C@H](OC)[C@@H](C)CN(C(=O)c1ccccc1)[C@@H](C)CO2`, the “activity change, negative = cytotoxicity” value is reported as 5.25%. In the case of `COc1ccc(N2CCN(C(=O)Cc3cccs3)CC2)cc1`, the “activity change, negative = cytotoxicity” value is reported as -2.94%. With `O=C(NC(=S)Nc1ccccc1N1CCCC1)c1ccc([N+](=O)[O-])cc1` the “activity change, negative = cytotoxicity” value was -1.45%. With `COc1ccc(CNC(=S)NCc2ccc(OC)cc2)cc1` the “activity change, negative = cytotoxicity” value was 10.5%. With `COC(=O)C1=C(C)N(Cc2ccccc2)C(=S)NC1c1ccc(Cl)cc1` (stereo not given) the “activity change, negative = cytotoxicity” value was 0.242%. With `Cc1cccc2sc(N3CCN(C(=O)c4cccs4)CC3)nc12` the “activity change, negative = cytotoxicity” value was -0.821%. With `O=C(NC(=S)NCC1COc2ccccc2O1)c1ccc(Cl)cc1` (stereo not given) the “activity change, negative = cytotoxicity” value was 7.29% [at 35 µM]. For `S=C(NCc1ccccc1)NCC1COc2ccccc2O1` (stereo not given), the “activity change, negative = cytotoxicity” value was 5.18%. In the case of `COc1cccc(NC(=S)NC(=O)Cc2ccc(Cl)cc2)c1`, the “activity change, negative = cytotoxicity” value is reported as -3.04%. In the case of `CCOc1ccc(CNC(=S)NCc2ccc(OCC)cc2)cc1`, the “activity change, negative = cytotoxicity” value is reported as 7.21%. In the case of `Fc1ccccc1NC(=S)NCCc1cccc(Cl)c1`, the “activity change, negative = cytotoxicity” value is reported as 11.4%. With `COC(=O)C1=C(C)N(Cc2ccccc2)C(=S)NC1c1cccc(OC)c1` (stereo not given) the outcome was “inactive”. For `CCOC(=O)NC(=S)Nc1ccc(C(C)(C)C)cc1`, the “activity change, negative = cytotoxicity” value was -2.02%. In the case of `COC(=O)C1=C(C)N(Cc2ccc(F)cc2)C(=S)NC1c1cccc(Cl)c1` (stereo not given), the outcome is reported as “inactive”. With `O=C(CN(c1ccc(F)cc1)S(=O)(=O)c1ccccc1)N1CCOCC1` the “activity change, negative = cytotoxicity” value was 3.94%. For `COC(=O)C1=C(C)N(Cc2ccc(Br)cc2)C(=S)NC1c1cccc(Cl)c1` (stereo not given), the “activity change, negative = cytotoxicity” value was -9.46% [at 23.5 µM]. With `COC(=O)C1=C(C)N(Cc2ccc(F)cc2)C(=S)NC1c1ccccc1` (stereo not given) the “activity change, negative = cytotoxicity” value was 14.8% [at 28.5 µM]. In the case of `O=C(NC(=S)Nc1ccccc1N1CCCC1)c1ccccc1[N+](=O)[O-]`, the “activity change, negative = cytotoxicity” value is reported as 11%. In the case of `CCc1ccc(C(C)NC(=S)NCc2ccc(F)cc2)cc1` (stereo not given), the “activity change, negative = cytotoxicity” value is reported as 15.5%. In the case of `O=C(COC(=O)CCC1CCCC1)Nc1nc2c(F)c(F)c(F)cc2s1`, the “activity change, negative = cytotoxicity” value is reported as -1.89%. In the case of `C[C@@H]1CN([C@H](C)CO)S(=O)(=O)c2ccc(C#Cc3ccccn3)cc2O[C@H]1CN(C)Cc1ccccc1`, the “activity change, negative = cytotoxicity” value is reported as -12.4%. For `Cc1ccc(C(=O)NC(=S)Nc2ccc(N3CCOCC3)cc2)cc1`, the “activity change, negative = cytotoxicity” value was -0.18%. For `COC(=O)C1=C(C)N(Cc2ccccc2)C(=S)NC1c1cccc(Br)c1` (stereo not given), the outcome was “inactive”. For `COc1ccccc1NC(=S)NCc1ccc(Cl)cc1`, the “activity change, negative = cytotoxicity” value was 2.24%. In the case of `O=C(NC(=S)Nc1ccc(Br)cc1)C1CCC1`, the “activity change, negative = cytotoxicity” value is reported as -7.12%. With `COC(=O)C1=C(C)N(Cc2ccc(Cl)cc2)C(=S)NC1c1ccc(Br)cc1` (stereo not given) the “activity change, negative = cytotoxicity” value was -1.75% [at 23.5 µM]. With `Cc1cc(Cl)ccc1NC(=S)NCc1ccc(F)cc1` the “activity change, negative = cytotoxicity” value was -1.02%.
